PP1 inh – PP1-alpha phosphatase inhibitors, primary screen, counter-screen for PP5 inhibitor project, biochemical, fluorescence, OMFP substrate, single point; purified PP1alpha; inhibition, % at 6.7 µM; hit rate 0.9% among 320,000;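 active means inhibition above the mean inhibition of all tested compounds plus 3 SD, computed separately for each screening campaign, cut at about 15% in these data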
Beta apoptosis – inhibitors of cytokine-induced beta cell apoptosis, primary screen, luminescence; INS-1E cytokine-induced death, ATP luminescence, 48 h; percent of positive-control rescue, neutral wells zero; protection from apoptosis, % (no concentration beside the values); hit rate 0.8% among 300,000; AID 435005, 2010;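 active means Every replicate reaches about 75%, or at least half do and their mean reaches it too, limit read from the data; inconclusive means At least half of replicates reach the limit but their mean does not; inactive means Under half of replicates reach the limit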;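 further: 0% = cytokine-treated negative control wells and 100% = positive control rescue; higher means more ATP so stronger rescue from cytokine killing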
CSC inhib – cancer stem cell viability inhibitors, primary screen, luminescence | cancer stem cell-like cells viability | hit rate 1.1% among 300,000 | inhibition, % at 7.5 µM; in the data active means inhibition above about 75%; inconclusive means no clear call, values can overlap the other calls; tested in HMLE shEcad cells
Mdm2-MdmX inh – inhibitors of human Mdm2-MdmX association, primary screen, cell-based, luminescence, split luciferase, SaOS-2, uHTS. SaOS-2 split-luciferase Mdm2/MdmX complementation. inhibition, % at 8 µM. hit rate 3% among 330,000;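 active means inhibition of at least 50% at 8 µM in the primary screen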
Target sequence (O15151 whole entry, looked up): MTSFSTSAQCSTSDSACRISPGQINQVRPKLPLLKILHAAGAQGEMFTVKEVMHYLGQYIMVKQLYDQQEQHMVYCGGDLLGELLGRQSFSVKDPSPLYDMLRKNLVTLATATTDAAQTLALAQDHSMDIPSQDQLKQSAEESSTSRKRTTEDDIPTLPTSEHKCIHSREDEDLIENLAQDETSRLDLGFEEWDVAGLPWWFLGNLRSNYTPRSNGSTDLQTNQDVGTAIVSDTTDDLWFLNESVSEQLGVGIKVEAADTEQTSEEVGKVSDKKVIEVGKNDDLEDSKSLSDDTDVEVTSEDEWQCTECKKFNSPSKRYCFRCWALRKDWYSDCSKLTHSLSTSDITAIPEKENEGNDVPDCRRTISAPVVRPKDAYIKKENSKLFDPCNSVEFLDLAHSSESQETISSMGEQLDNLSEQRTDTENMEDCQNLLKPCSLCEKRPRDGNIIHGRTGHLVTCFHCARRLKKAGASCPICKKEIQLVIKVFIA
Target sequence (Q00987 whole entry, looked up): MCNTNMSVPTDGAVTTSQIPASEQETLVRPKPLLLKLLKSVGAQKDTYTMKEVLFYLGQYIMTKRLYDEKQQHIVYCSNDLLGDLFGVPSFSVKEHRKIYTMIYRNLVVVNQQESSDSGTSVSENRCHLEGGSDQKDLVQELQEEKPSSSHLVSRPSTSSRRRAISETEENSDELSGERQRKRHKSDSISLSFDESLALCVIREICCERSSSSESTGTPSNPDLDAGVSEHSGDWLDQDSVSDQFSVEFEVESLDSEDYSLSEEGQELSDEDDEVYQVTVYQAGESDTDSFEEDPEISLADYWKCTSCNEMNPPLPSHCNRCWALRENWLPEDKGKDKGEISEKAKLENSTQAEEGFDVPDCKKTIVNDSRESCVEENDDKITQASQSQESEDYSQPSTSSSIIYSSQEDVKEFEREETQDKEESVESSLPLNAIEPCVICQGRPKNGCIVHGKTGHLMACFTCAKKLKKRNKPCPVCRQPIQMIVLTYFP
PP5 primary – PP5 phosphatase inhibitors, primary screen, biochemical, fluorescence | Serine/threonine-protein phosphatase 5 (Homo sapiens), P53041 | hit rate 0.18% among 320,000 | purified PP5c, OMFP substrate fluorescence | inhibition, % at 6.7 µM | AID 1987, 2009;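 active means inhibition above the campaign's mean inhibition across all tested compounds plus 3 SD, cut at about 9.5% in these data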;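 further: 0% = DMSO only and 100% = 100 µM cantharidin control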
Calb FLC – C. albicans growth inhibition with fluconazole, primary screen, CaCi-2 strain, Alamar Blue fluorescence | C. albicans CaCi-2 (fluconazole-resistant clinical isolate) + fluconazole, 48 h | growth inhibition, % (test concentration not listed) | hit rate 0.57% among 300,000 | AID 1979, 2009;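 active means growth inhibition above about 58% in most replicates, limit read from the data, passing the limit was not always enough; inconclusive means exactly half the replicates above a set limit; inactive means most replicates below a set limit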;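 further: all wells also contain fluconazole at 8 µg/ml as a sub-toxic cotreatment; 0% = median of DMSO wells and 100% = median of geldanamycin control wells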
Mdm2 MdmX conf – Mdm2-MdmX complex disruptors, retested hits, confirmation, luminescence, single concentration. shares compounds with Mdm2-MdmX inh. Mdm2-MdmX binding, luminescent assay. inhibition, % at 8 µM. hit rate 55% among 10,000. AID 489028, 2010; in the data active means inhibition above about 40%
Full FLuc ctr – full-length luciferase signal inhibition, confirmation, counter-screen for Mdm2/MdmX interaction inhibitor project, cell-based, single concentration, SaOS-2; SaOS-2 full-length luciferase counterscreen, luminescence; shares compounds with Mdm2-MdmX inh; inhibition, % at 8 µM; hit rate 77% among 6,200; AID 504607, 2011;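 active means mean inhibition at 8 µM reaching about 37%, which flags the compound as non-specific, limit read from the data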;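 further: p53-null SaOS-2 cells with luciferase driven by a doxycycline-inducible promoter; compound on cells about two nights before reading with doxycycline added after day one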
An asterisk follows results filed as active; ? = inconclusive; . = no result shown. An excerpt weighted towards active compounds, which were near 4.9% of everything screened.

SMILES	PP1 inh	Beta apoptosis	CSC inhib	Mdm2-MdmX inh	PP5 primary	Calb FLC	Mdm2 MdmX conf	Full FLuc ctr
O=C(NNS(=O)(=O)c1ccccc1[N+](=O)[O-])c1cccnc1	0	-1	-3	13	0	-4	.	.
Cc1nnc(NC(=O)c2ccc(F)c(S(=O)(=O)N3CCOCC3)c2)s1	.	2	8	-8	.	.	.	.
CCCCCCSc1ccc(-c2nc3cc(C)ccn3c2NC2CCCCC2)cc1	.	6	52	51*	.	.	-2	.
CC1(C)CCC[C@]2(C)[C@H]3CC(=O)O[C@]3(C)CC[C@@H]12	-1	-7	69	-6	3	-3	.	.
C[C@@H]1C=CC(=O)O[C@@H]1c1ccc(C(F)(F)F)cc1	1	6	92*	76*	-1	-4	69*	9
CCSc1nnc(-c2ccc(Cl)cc2)c2ccccc12	7	11	-1	6	2	?	.	.
CCn1cc(C(=O)NCCC(C)C)c(=O)c2cc(F)c(N3CCN(C(=O)c4ccco4)CC3)cc21	1	11	29	54*	-1	-6	42*	63*
O=C(COC(=O)c1ccc(O)cc1)NCC1CCCO1 (stereo not drawn)	3	-2	.	-1	4	-8	.	.
CC1CN(C(=O)CCC(=O)NCCCN2C(C)CCCC2C)c2ccccc2O1 (stereo not drawn)	-2	-10	-18	6	-2	-12	.	.
CC(C)c1ccc(/C=N/NC(=O)c2cc(-c3cccc([N+](=O)[O-])c3)n[nH]2)cc1	6	4	62	51*	2	10	17	.
CN(CC(=O)Nc1ccccc1Cl)C(=O)COC(=O)CCN1C(=O)C2CC=CCC2C1=O (stereo not drawn)	-2	-3	-5	-11	0	-6	.	.
CC(CCN1CCN=C1Nc1ccccc1)c1ccccc1 (stereo not drawn)	-3	0	-6	-23	0	-2	.	.
CCOc1ccc(N(CC(=O)NC2CCCCC2)C(=O)CCC(=O)Nc2cc(C)ccn2)cc1	2	0	-46	14	2	3	.	.
C=CCNC(=O)/C(C#N)=C\c1cc(Cl)c(O)c(OCC)c1	1	1	6	.	-1	41	.	.
COc1cc([C@H]2c3[nH]c4ccccc4c3C[C@H]3C(=O)N4[C@@H](c5cc(OC)c(OC)c(OC)c5)c5[nH]c6ccccc6c5C[C@H]4C(=O)N23)cc(OC)c1OC	13	13	-6	79*	0	6	29	.
CCS(=O)(=O)c1ncc(Cl)c(C(=O)Nc2ccc(S(=O)(=O)N3CCCC(C)C3)cc2)n1 (stereo not drawn)	6	106*	118*	99*	3	0	99*	51*
O=C(CCn1c(=O)oc2cc(Cl)ccc21)Nc1ccc(O)cc1	-2	1	3	1	0	-3	.	.
OC(c1cc(C(F)(F)F)nc2c(C(F)(F)F)cccc12)C1CCCCN1 (stereo not drawn)	-1	45	72	100*	-3	.	89*	36
O=C(c1ccccc1)c1nn(-c2ccc(Cl)cc2)c(=O)cc1C(F)(F)F	7	11	108*	95*	4	17	78*	56*
O=C(NCCc1ccccc1)c1ccc(Cl)cc1[N+](=O)[O-]	.	-5	-11	.	.	0	.	.
CCOc1ccc(-c2cnc(NCc3cccc4ccccc34)n2CCOC)cc1	2	41	45	88*	2	21	25	.
Cc1cc(C)c2ccc3c(C)c(C)nc3c2[nH]1	1	-3	21	70*	2	-35	42*	45*
CCOC(=O)c1c(C)[nH]c(C(=O)OCC(=O)Nc2sccc2C(N)=O)c1C	13	48	43	56*	1	22	59*	66*
CC(=O)Nc1ccc(S(=O)(=O)/N=C2\C(=O)c3ccccc3C([O-])=C2n2cc[n+](-c3ccccn3)c2)cc1	1	20	56	55*	1	38	33	52*
COc1ccc(N(CC(=O)NCCC2=CCCCC2)S(=O)(=O)c2c(C)[nH]c(=O)[nH]c2=O)cc1	-1	-10	-18	2	-1	24	.	.
SMILES	PP1 inh	Beta apoptosis	CSC inhib	Mdm2-MdmX inh	PP5 primary	Calb FLC	Mdm2 MdmX conf	Full FLuc ctr
CCOC(=O)N1CCC(N(CCN(C)C)C(=S)Nc2cccc(Cl)c2)CC1	-3	-12	-11	12	-1	2	.	.
CCN([C@H](CO)CC(C)C)S(=O)(=O)c1ccccc1	.	.	.	15	.	.	.	.
Cc1cc(C)cc(Nc2cc(=O)n(C3CCCCC3)c(=O)[nH]2)c1	5	-1	47	51*	-10	-13	15	.
Nc1ncc([N+](=O)[O-])c(N2CCCCCC2)n1	-1	-26	-5	75*	1	-10	73*	49*
O=C(COC(=O)c1ccc2ncsc2c1)Nc1cc([N+](=O)[O-])ccc1Cl	2	0	.	-10	1	.	.	.
CC1CN(Cc2nnc(-c3ccccc3)o2)CC(C)O1 (stereo not drawn)	0	1	-8	17	1	-4	.	.
CSc1nc(N)c(C(=O)NC2CCCCC2)s1	0	.	8	-2	1	2	.	.
O=C(Nc1ccccc1[N+](=O)[O-])C1COc2ccccc2O1 (stereo not drawn)	2	1	-1	-72	4	-14	.	.
COC(=O)C1=C(C)N(Cc2ccccc2)C(=NCc2ccc(OC)cc2)N[C@H]1c1cccc(F)c1	3	4	14	87*	-6	11	47*	57*
Cc1c(Cl)cccc1NC(=S)NNc1ncc(C(F)(F)F)cc1Cl	6	32	33	64*	4	-4	72*	42*
COc1ccc(NS(=O)(=O)c2cc(NC(=O)c3cc(F)c(F)c(F)c3F)ccc2N2CCCC2)cc1	4	0	43	61*	2	-11	30	.
COc1ccc(Nc2nc(N3CCOCC3)nc(N3CCOCC3)n2)cc1Cl	-3	.	4	61*	1	-6	22	.
CCOc1ccc(C(=O)OCC(=O)NCCCc2ccccc2)cc1	9	2	-9	-10	2	-13	.	.
CCOC(=O)C1=C(C)NC(C)=C(C(=O)OCC)C1/C=C/c1ccccc1OC	0	-11	13	48	2	-10	.	.
